# ± gives the standard deviation of the averaged measurements. The full ranking holds about 33,000 sequences; the median of “E-score (rank enrichment, -0.5 to 0.5)” is about -0.0043, and the highest 2% start at about 0.24. What follows is part of a selection rich in the highest values, with near analogues and random picks from the rest.
# System: 2Sp-muMax20 (muMax20 with two 2,6-bis(methyl)pyridine Cys staples)
# Experiment: PBM 8-mer E-score (E-score (rank enrichment, -0.5 to 0.5)); higher = stronger preferential binding
# Procedure: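 Protein binding microarray (universal PBM chip covering all 10-mers in fixed probe flanks) with chemically synthesized human Max(13-93) bHLH-LZ analogs (not full-length Max) bearing noncanonical residues (hArg, Tha, Aib, Nle at 65) and aromatic Cys staples. Read-out per 8-mer (and its reverse complement): E-score (rank-based enrichment, -0.5 to 0.5) and Z-score of median probe intensity.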
row,Sequence,PBM 8-mer E-score
1,CACATCCA,0.103 ± 0.042
2,GTTTTATA,0.168 ± 0.13
3,CTTGACGA,0.00312 ± 0.0077
4,AAATGTTA,0.156 ± 0.028
5,ACACGTGG,0.3868 ± 0.00064
6,AAAAATAG,0.122 ± 0.058
7,CCAAACGA,-0.105 ± 0.068
8,GCGATGGA,-0.138 ± 0.0024
9,CCCACTTC,0.00615 ± 0.027
10,CCGTGGAC,-0.2957 ± 0.0024
11,AGTGTCGG,-0.166 ± 0.11
12,AGCGTGTA,0.1194 ± 0.0008
13,ACCCCAGG,-0.135 ± 0.03
14,AATATATC,0.239 ± 0.051
15,GTAGTTGA,0.116 ± 0.0092
16,AATATGGT,0.0878 ± 0.052
17,CCTAGTAG,0.00183 ± 0.043
18,GAGAGACA,-0.174 ± 0.03
19,CACTATAC,0.25 ± 0.013
20,AATTCTTC,0.0644 ± 0.062
21,TCCCCAAA,0.256 ± 0.079
22,AGTTTCAA,-0.0457 ± 0.0064

row,Sequence,PBM 8-mer E-score
1,AGATACCC,0.264 ± 0.0095
2,AGAACGGA,-0.258 ± 0.028
3,GTATTTTA,0.0916 ± 0.055
4,CCCAACAC,0.00365 ± 0.023
5,GTATGATA,0.342 ± 0.008
6,ACAAGTAG,0.00901 ± 0.018
7,TGACACCA,-0.0859 ± 0.034
8,CGGTGGAA,-0.19 ± 0.09
9,TAATAAAA,0.231 ± 0.053
10,ACAGTTAG,0.074 ± 0.026
11,GCATATTA,0.153 ± 0.0097
12,AGGCGAAA,-0.0363 ± 0.041
13,GAATATTC,0.189 ± 0.064
14,CTTCGAAC,-0.115 ± 0.0046
15,ACGTGTGA,0.113 ± 0.061
16,AGGTGGCA,-0.0941 ± 0.015
17,CTAGTATA,0.219 ± 0.023
18,AATTGGGC,0.183 ± 0.034
19,GCATAAGA,0.0752 ± 0.0016
20,TAACTAGA,0.216 ± 0.032
21,ATATTGTC,0.121 ± 0.03
22,AAATCCCG,0.1036 ± 0.0009

row,Sequence,PBM 8-mer E-score
1,ACCTACAG,0.0593 ± 0.044
2,AAATCCCT,-0.0147 ± 0.019
3,AAACAATG,0.121 ± 0.021
4,CGCGCCAC,0.0139 ± 0.054
5,GTAAATAA,0.157 ± 0.059
6,TTCGAAAA,0.0928 ± 0.011
7,ATGCGTTA,0.243 ± 0.018
8,CATGAACA,-0.0306 ± 0.058
9,ACAAGAGA,-0.031 ± 0.039
10,ATTAGTCC,0.0528 ± 0.12
11,TATGTACA,0.25 ± 0.028
12,GGCCCAAA,-0.117 ± 0.027
13,ATTACCCG,-0.0469 ± 0.081
14,GAAATTTC,0.114 ± 0.052
15,AGGTATCG,-0.0734 ± 0.073
16,GCATGTTA,0.252 ± 0.095
17,CTCCCCAA,0.309 ± 0.0081
18,GTTATAAA,0.154 ± 0.051
19,GAACATAA,0.0635 ± 0.079
20,ATATCTTC,0.294 ± 0.022
21,ATATAAAC,0.315 ± 0.054
22,AACCGGAA,-0.0983 ± 0.0079

row,Sequence,PBM 8-mer E-score
1,ACCTCCAC,-0.105 ± 0.0033
2,GATCTTGA,0.263 ± 0.086
3,ACATAATC,0.109 ± 0.04
4,AGTATACT,0.287 ± 0.014
5,ACTATAAA,0.115 ± 0.014
6,TCACGTGA,0.438 ± 0.0011
7,GCCAAACC,-0.0278 ± 0.14
8,ATAGAATA,0.171 ± 0.011
9,CCCACCCG,0.29 ± 0.03
10,CGCGGGGA,0.00762 ± 0.0032
11,GTACTAAC,0.127 ± 0.038
12,GGTGCGAA,0.0856 ± 0.053
13,CTAATATC,0.173 ± 0.038
14,AAGTCGAC,0.0839 ± 0.081
15,ATTCGTTG,-0.0514 ± 0.066
16,CGGGCCCG,-0.0343 ± 0.1
17,AGAGTCGC,0.0183 ± 0.052
18,CAGCCCCA,0.196 ± 0.033
19,TGATAAAA,0.145 ± 0.017
20,ATATCCCC,0.28 ± 0.028

# From the supplement of paper PMC12636033
